Source: PubChem BioAssay AID431 (Sanford-Burnham Center for Chemical Genomics, 2006)
Hit rate of the full screen: of about 63,000 compounds, about 1,100 (1.7%) were called active. This excerpt belongs to a sample that is enriched for actives. Measured potencies and affinities stand elsewhere. A number with no mark means an inactive call.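 Rule for the calls: active = compounds whose percent cytotoxicity in the single-dose primary screen, scaled between solvent and toxic-drug controls, exceeds 50; inactive = the rest.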

experiment: cytotoxicity in KRAS-transformed pancreatic duct cells, primary screen, cell-based, fluorescence, HTS (AID 431); settings: HPDE-C7K KRASV12 cells, Alamar Blue viability, 48 h; at 10 µM; active compounds read high;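 note: 0% = DMSO solvent wells and 100% = doxorubicin-treated wells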

Structure (SMILES)	cytotoxicity
CC(C)Sc1nc(SCC(=O)NCc2ccco2)c2c3c(sc2n1)COC(C)(C)C3	0.4%
O=C(Nc1cccnc1)c1ccc(Cl)c(S(=O)(=O)N2CCCCCC2)c1	-5.1%
CCCN(CCC)S(=O)(=O)c1ccc(C(=O)Nc2nnc(-c3cccc(OC)c3)o2)cc1	62.9% (active)
O=C(Cc1cc(=O)[nH]c(=O)[nH]1)N1CCN(C(=O)c2ccco2)CC1	7.1%
FC(F)Oc1cccc2cccnc12	3.1%
COc1ccc(NC(=O)c2cc(-c3ccccc3OC)on2)cc1	38.7%
O=c1c2c3nc4ccccc4nc3n(/N=C/c3ccco3)c2ncn1CCC1=CCCCC1	30%
O=C(O)C1C2C=CC3(CN(Cc4ccncc4)C(=O)C13)O2 (stereo not given)	-2.7%
COc1ccccc1NC(=O)N(Cc1ccco1)Cc1cc2ccc(C)c(C)c2[nH]c1=O	63.7% (active)
CCC(Sc1nc(=O)cc(N)n1CCc1ccccc1)C(=O)Nc1cc(C)on1 (stereo not given)	-10.3%
O=C(CSc1nc2ccccc2o1)Nc1ccccc1	-14.6%
COc1ccc(N(CC(=O)Nc2ccc(C)cn2)S(=O)(=O)c2c(C)noc2C)cc1	-11.9%
CCOc1ccc(-c2c(C#N)c(N)nc3c2c(=O)n(C)c(=O)n3C)cc1OC	-3.8%
Cc1ccc2c(c1)c1c3n2CCN(C(=O)CN2CCN(C)CC2)C3CCC1 (stereo not given)	42.5%
Cc1cc(C(=O)OCC(=O)NC(=O)NC(C)(C)C)c(C)o1	-3.4%
CC1CC(C)CN(Cc2nc(N)nc(Nc3ccc4ccccc4c3)n2)C1 (stereo not given)	58.4% (active)
Cc1cc(-n2c(SCCC#N)nnc2-c2cccnc2)ccc1Cl	-9.6%
O=C(COC(=O)c1c2c(nc3ccccc13)CCCC2)Nc1ccc2c(c1)OCO2	53.6% (active)
CN(C)S(=O)(=O)c1ccc2c(c1)c(=O)c(C(=O)N1CCN(c3ccccn3)CC1)cn2C	5%
CCOc1ccc(NS(=O)(=O)c2ccc(NS(C)(=O)=O)cc2)cc1	-17%
Cc1cccc(-n2ncc3c(NCc4ccco4)ncnc32)c1	69.2% (active)
Oc1c(CN2CCN(c3ccccn3)CC2)cc(Cl)c2cccnc12	28.4%

Structure (SMILES)	cytotoxicity
c1ccc2oc(SCc3nc4ccccc4s3)nc2c1	1.9%
COc1cccc2sc(Nc3nnc(-c4ccccc4Cl)o3)nc12	31.7%
O=C(COc1cc(=O)n2c(n1)SCCC2)c1ccccc1	-1.2%
OCCNc1ncnc2c1c(-c1ccccc1)c(-c1ccccc1)n2Cc1ccco1	21.6%
Nc1cc(N)nc(SCCOc2ccccc2F)n1	-15.6%
Cn1c(N)c(C(=O)CSc2nc3ccccc3n2-c2ccccc2)c(=O)n(C)c1=O	103% (active)
Cc1ccc(C2(C)NC(=O)N(CC(=O)Nc3ccc4c(c3)OCO4)C2=O)cc1 (stereo not given)	-4.8%
COc1cc(C(=O)Nc2ccc(NC(=O)c3ccco3)nc2)cc(OC)c1OC	-3.4%
Cc1cc(C)c2ccc(N)nc2c1O	121% (active)
O=C(Nc1nc2ccccc2n1CCN1CCCCC1)c1ccco1	-5%
O=C(c1c(Cl)nc2sccn12)N(C(=O)c1c(Cl)nc2sccn12)c1ccc(Cl)cn1	16%
COc1ccc(N/C=C2\CCOC2=O)cc1	43.6%
CCn1c(SCC(=O)Nc2nc3ccccc3s2)nnc1-c1ccc(OC)cc1	78.6% (active)
CNC(=O)c1cc(S(=O)(=O)N(C)C)ccc1Cl	2.1%
CCOC(=O)N1CCN(C(=O)CCn2nc(-c3ccc(Cl)cc3)ccc2=O)CC1	-0.1%
CCCn1c(SCC(=O)NC(C)(C)C)nnc1C(C)C	-5.9%
Nc1nonc1C(=O)NCCNCc1cc(Br)ccc1OCc1ccc(F)cc1	54% (active)
CC(C)Oc1ccc(NC(=O)Oc2ccccc2)cc1	3.4%
Cc1cc(C)n(S(=O)(=O)c2cccc(Cl)c2Cl)n1	-9.2%
COC(=O)c1ccc(C(=O)OC)c(NC(=O)Nc2ccc3c(c2)OCO3)c1	-0.1%
CCCCCCCC(=O)OCC(=O)[C@@]1(O)CC[C@H]2[C@@H]3CCC4=CC(=O)CC[C@]4(C)[C@H]3[C@@H](O)C[C@@]21C	-2.2%
Cc1ccc(C2CC(=O)Nc3cc4c(cc32)OCCO4)s1 (stereo not given)	7.5%

Structure (SMILES)	cytotoxicity
Cc1ccc(-c2nnn(CC(=O)N(Cc3cccs3)C(C(=O)NC3CCCC3)c3ccco3)n2)o1 (stereo not given)	66.5% (active)
CCOc1ccc(-c2nnc3n2N=C(c2ccc(OC)cc2)CS3)cc1	-5%
COC(=O)C1=C(C)NC(=O)CC1c1cccc(Cl)c1Cl (stereo not given)	-0.8%
O=C(Nc1ccc(N2CCOCC2)c(Cl)c1)c1ccco1	-11.5%
CCC(=O)N(CCc1ccccc1C)Cc1cc2cc3c(cc2[nH]c1=O)OCO3	-20.6%
COCCCNC(=O)CS(=O)(=O)Cc1nc(-c2ccccc2C)oc1C	-5.9%
CCOc1ccc(C(=O)Nc2cccc(-c3nc4cccnc4o3)c2)cc1Cl	56% (active)
COc1cc(S(=O)(=O)N(Cc2cccnc2)Cc2ccco2)ccc1-n1cnnn1	6.5%
O=C1CC(C(F)(F)C(F)(F)C(F)(F)C(F)F)=Nc2ccccc2N1	-3.2%
Cc1ccc(NC(=O)CSC2=C(C#N)C(c3ccco3)C3=C(CCCC3=O)N2)cc1 (stereo not given)	2.1%
CCN1CCN(c2ncc(C(=O)Nc3cc(Cl)c(OC)cc3OC)c3ccccc23)CC1	11.7%
Cc1c(C(=O)N2CCN(C)CC2)oc2c1C(=O)CC(C)(C)C2	-40.9%
CCCCN(CC)S(=O)(=O)c1ccc(C(=O)Nc2nnc(-c3ccccc3Cl)o2)cc1	58.3% (active)
Cc1cccc(CN2CCN(C(=O)c3ccccc3F)CC2)c1	-6.8%
c1ccc2c(c1)[nH]c1c(NCC3CCCO3)ncnc12 (stereo not given)	6.1%
C=CCc1ccccc1OCC(O)CN1CCN(c2ccccc2OC)CC1 (stereo not given)	6.9%
Cc1ccc(CNc2oc(-c3cccs3)nc2C#N)cc1	0.3%
C/C=C/Cn1c(N(C)Cc2ccccc2)nc2c1c(=O)[nH]c(=O)n2C	5.8%
COc1cc(C(C)=O)ccc1OC(=O)C(C)N1C(=O)c2ccccc2C1=O (stereo not given)	-5.8%
CCCSc1nnc(NC(=O)c2sc3nc(-c4cccs4)ccc3c2N)s1	22.7%
COc1ccccc1-n1c(SC)nc(O)cc1=O	6.5%
